Sampled rows, rich in hits. Any-hit rate of the full collection: about 2.2%.
GRK2 aptamer HTS = human GRK2 inhibition via aptamer displacement; P25098; bead flow cytometry, FAM-aptamer displacement from GRK2; inhibition of aptamer binding, % at 10 µM; 0.59% of 330,000 active; AID 488847;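 active = inhibition of aptamer binding above 40%, roughly 3 SD of noise, on plates passing a quality check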;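 also: median bead fluorescence of bound FAM aptamer so fluorescent compounds give negative values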
TLR9-MyD88 block = blocks human TLR9 binding to MyD88; Q9NR96+Q99836; CHO BLA complementation TLR9-MyD88, CCF4 FRET ratio; inhibition, % at 4.98 µM; 0.21% of 340,000 active; AID 504734;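 active = inhibition above the mean over all tested compounds plus 3 SD, cut at about 21% in these data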
TLR4 MyD88 comp = TLR4-MyD88 interaction inhibition in cells; O00206+Q99836; HeLa CL3-4 TLR4/MyD88 BLA complementation, FRET ratio; inhibition, % at 8.4 µM; 0.18% of 200,000 active; in the data active = inhibition above about 25%
NOD2 RIPK2 PPI = NOD2-RIPK2 protein interaction inhibition. O43353. CHO BLA complementation NOD2-RIPK2, CCF4 ratio. AID 624267. inhibition, % at 4.98 µM. 0.38% of 360,000 active; in the data active = inhibition above about 21%
Target sequence (O43353 whole entry, looked up): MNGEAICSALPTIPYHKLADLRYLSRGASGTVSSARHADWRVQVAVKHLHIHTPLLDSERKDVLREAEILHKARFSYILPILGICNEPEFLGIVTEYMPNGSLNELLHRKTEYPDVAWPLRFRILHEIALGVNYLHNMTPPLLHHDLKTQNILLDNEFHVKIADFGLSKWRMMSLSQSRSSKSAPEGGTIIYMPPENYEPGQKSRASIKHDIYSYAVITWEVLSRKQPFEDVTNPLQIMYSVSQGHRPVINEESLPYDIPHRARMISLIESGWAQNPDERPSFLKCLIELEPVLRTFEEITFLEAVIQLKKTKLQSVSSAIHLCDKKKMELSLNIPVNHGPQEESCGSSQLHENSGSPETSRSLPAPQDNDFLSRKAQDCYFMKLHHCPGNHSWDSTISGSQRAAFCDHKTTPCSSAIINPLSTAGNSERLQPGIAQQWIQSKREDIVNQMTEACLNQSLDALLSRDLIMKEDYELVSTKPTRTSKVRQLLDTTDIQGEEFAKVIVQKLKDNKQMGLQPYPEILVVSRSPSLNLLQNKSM
ANO1 block = blocks the mouse calcium-activated chloride channel TMEM16A | Q8BHY3 | 1.2% of 310,000 active | HEK293 TMEM16A/YFP iodide influx fluorescence, ionomycin | normalized B-score (activity score, 25-100; higher = stronger inhibition) at 10 µM;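 active = ratio plate-corrected score three or more library SD toward inhibition, starting fluorescence score within five deviations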;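 also: score derived from kinetic fluorescence span divided by baseline fluorescence per well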
TMEM16A act = activators or potentiators of mouse TMEM16A chloride channel; Q8BHY3; 0.3% of 340,000 active; HEK293 TMEM16A/YFP-H148Q/I152L, iodide quench fluorescence; active compounds read low; B-score at 10 µM;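 active = fluorescence-ratio B-score plate-corrected deviation score at least 3 library SD below zero, with starting fluorescence score within 5 deviations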;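 also: channel opened by trigger with iodide after compound preincubation; score built on the fluorescence ratio of max minus min over baseline; more negative score means more quench and so TMEM16A activation or potentiation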
GRK2 inh confirm = human GRK2 inhibition confirmation, cherry pick 1; shares compounds with GRK2 aptamer HTS; bead-bound GRK2, FAM-aptamer displacement, flow cytometry; aptamer displacement, % at 10 µM; 4% of 2,000 active;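 active = aptamer displacement above 40%, near three times the noise of non-fluorescent compounds, on plates passing quality checks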;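 also: negative values mostly reflect intrinsic compound fluorescence rather than true enhancement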
Aptamer quench = quenches fluorescent RNA aptamer, GRK2 hit artifact; shares compounds with GRK2 aptamer HTS; Fluorescent RNA aptamer beads, quenching, flow cytometry; active compounds read high; fluorescence change (kMESF span), kMESF (no concentration beside the values); 110 tested, under 10 active; AID 504521;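 active = compounds whose bead fluorescence drops by more than 37 kMESF across the dose range, marking them as dye quenchers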
FAM quench CP1 = aptamer fluorescence quenching in GRK2 counter-screen | shares compounds with GRK2 aptamer HTS | Carboxyfluorescein RNA aptamer on beads, flow cytometry quenching; active compounds read low | AID 504580 | 2,000 tested, under 10 active | fluorescence response (% of DMSO), % at 10 µM;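 active = compounds that quench the bead-bound fluorescent RNA probe, cutting fluorescence to under half of the solvent control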;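 also: counterscreen run without GRK2 so only probe quenching by compound is measured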
GRK2 CP2 = confirmation of human GRK2 inhibitors binding RNA aptamer site. shares compounds with GRK2 aptamer HTS. inhibition of aptamer binding, % at 10 µM. 360 tested, under 10 active. bead-bound GRK2, FAM-aptamer displacement, flow cytometry. AID 504782;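 active = inhibition of aptamer binding above 40%, about triple the noise seen with nonglowing compounds, on plates passing quality control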;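 also: negative values mostly come from compounds that fluoresce themselves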
FAM quench SP = aptamer fluorescence quenching in GRK2 counter-screen; shares compounds with GRK2 aptamer HTS; carboxyfluorescein RNA aptamer beads, flow cytometry quenching; active compounds read low; fluorescence response vs DMSO, % at 10 µM; 360 tested, under 10 active; AID 588494;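 active = response vs DMSO under 50%, meaning signal dropped by over half, treated as fluorescence quencher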;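 also: labelled aptamer on streptavidin beads without GRK2 as a quench counter-screen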
Numbers stand for hits; i = inactive; nt = not tested or not shown.

SMILES | GRK2 aptamer HTS | TLR9-MyD88 block | TLR4 MyD88 comp | NOD2 RIPK2 PPI | ANO1 block | TMEM16A act | GRK2 inh confirm | FAM quench CP1 | others
COc1ccccc1C(=O)Nc1c2c(nn1-c1ccc(Cl)cc1)CS(=O)(=O)C2 | 44 | i | nt | i | i | i | nt | nt | GRK2 CP2=i;FAM quench SP=i
Cc1cc2cc(CNC(=O)c3ccc4c(c3)OCO4)ccc2n1C | i | i | i | i | i | i | i | i
Cc1cc(C(=O)Nc2nncs2)oc1C | 90.0 | i | nt | i | i | i | i | i
CCOc1ccccc1NC(=O)CCS(=O)(=O)c1cccc2nonc12 | i | i | i | i | i | i | nt | nt | GRK2 CP2=i;FAM quench SP=i
O=C(CSc1ccccn1)Nc1ccc(NC(=O)CSc2ccccn2)cc1 | i | i | i | i | i | i | nt | nt
CCC(CC)C(=O)N1CCN(Cc2nc3ccccc3c(=O)[nH]2)CC1 | i | i | i | i | i | i | nt | nt
COc1cc2ccccc2cc1C(=O)Nc1ccccc1N1CCCC1 | i | i | nt | i | i | i | nt | nt
COCCCn1cc(CN2CC(N3CCCCC3)CS2(=O)=O)nn1 (stereo unspecified) | nt | nt | nt | i | nt | nt | nt | nt
Cc1ccc(C(=O)Nc2cccc(C(=O)NCc3ccco3)c2)cc1 | i | i | i | i | i | i | i | i | Aptamer quench=i
CCOC(CNc1ncnc2sc(-c3ccccc3)cc12)OCC | 48 | i | nt | i | i | i | i | i
CC[C@]12c3[nH]c4ccccc4c3CCN1C(=O)C(CC(=O)NCCc1ccccn1)C[C@@H]2C(=O)N1CCN(C(=O)C2CC2)CC1 (stereo partly specified) | i | i | nt | i | nt | nt | nt | nt
COc1ccc(CN2C(=O)C(CC(C)C)Nc3ncnc(N4CCOCC4)c32)cc1 (stereo unspecified) | 97 | i | nt | i | i | i | i | i
CN(C(=O)c1ccc(NC(=O)Cc2ccc(NC(=O)C3CCN(C(=O)C4CCC4)CC3)cc2)cc1)C1CC1 | 69 | i | nt | i | nt | i | i | i
N/C(=N\OC(=O)/C=C/c1ccccc1)c1cccnc1 | i | i | i | i | i | i | nt | nt
CC(C)C[C@H]1CN(CCCC[C@H]2CNC(=O)C(=O)N2CC2CCCCC2)C(=O)C(=O)N1Cc1ccccc1 | nt | nt | nt | i | nt | nt | nt | nt
ClCC1NCC(c2ccccc2Cl)c2c1[nH]c1ccccc21 (stereo unspecified) | i | i | i | i | i | i | nt | nt
Nc1ccc2nc(-c3cccc(-c4nc5ccc(N)cc5[nH]4)c3)[nH]c2c1 | 99 | i | nt | i | i | i | i | i
CC(C)CN1C(=S)SC(C)(C)C1n1oc(=O)n(-c2ccccc2)c1=O (stereo unspecified) | i | i | i | i | i | i | nt | nt
O=C(c1cc(S(=O)(=O)N2CCOCC2)ccc1F)N(Cc1nnc(-c2ccccc2Cl)o1)C1CC1 | i | i | nt | i | i | i | nt | nt
CCn1c(=O)c2cc(C(=O)NCCC(C)C)sc2c2ccccc21 | 51 | i | nt | i | i | i | nt | i
COc1ccc(NC(=O)C2CSC(C)(C)N2C=O)cc1 (stereo unspecified) | 75 | i | i | i | i | i | i | i
CC(C)n1nc(C(=O)OCC(=O)NCCc2ccc(S(N)(=O)=O)cc2)c2ccccc2c1=O | nt | i | nt | i | nt | i | nt | nt
COc1ccccc1-c1cc2c(c3c1ccn3C)C1CCC2C1 (stereo unspecified) | nt | nt | nt | i | nt | nt | nt | nt
CCCC1(c2ccccc2)NC(=O)N(CC(=O)Nc2cc(C)on2)C1=O (stereo unspecified) | i | i | i | i | i | i | nt | nt
Cc1ccc(S(=O)(=O)N2CCN(C(=O)COC(=O)CCOc3ccccc3)CC2)c(C)c1 | 63 | i | nt | i | nt | i | i | i
SMILES | GRK2 aptamer HTS | TLR9-MyD88 block | TLR4 MyD88 comp | NOD2 RIPK2 PPI | ANO1 block | TMEM16A act | GRK2 inh confirm | FAM quench CP1 | others
CCCCn1nc(C(=O)NCC2COc3ccccc3O2)c2ccccc2c1=O (stereo unspecified) | i | i | nt | i | nt | i | nt | nt
O=C(O)Cc1ccc(-c2ccccc2-c2ccccc2)cc1 | 98 | i | i | i | i | i | i | i
COC(=O)C1=C(C)NC(C)=C(C(=O)OC)C1C(=O)OCC(=O)N1CCCCC1C (stereo unspecified) | nt | i | nt | i | nt | i | nt | nt
COc1ccc(C2c3[nH]c4ccccc4c3C[C@H]3C(=O)N(C4CCN(Cc5ccccc5)CC4)CC(=O)N23)cc1OC (stereo partly specified) | i | i | nt | i | i | i | nt | nt
CCN(CC)S(=O)(=O)c1ccc(C(=O)NCC(=O)NCc2ccc3c(c2)OCO3)cc1 | nt | i | nt | i | nt | nt | nt | nt
C=C(C)C(=O)Nc1cccc(C2=NOC3(C2)C[C@H](C(N)=O)N(C(=O)c2ccccc2)C3)c1 (stereo partly specified) | 48 | i | nt | i | i | i | i | i | Aptamer quench=i
CN(C(=O)COC(=O)c1cccnc1Nc1cccc(C(F)(F)F)c1)C1CCS(=O)(=O)C1 (stereo unspecified) | i | i | i | i | i | i | i | i
Cc1ccc(SCCC(=O)N(C)CC(=O)Nc2c(C)cccc2C)cc1 | i | i | nt | i | i | i | nt | nt
CCCCNC(=O)c1nc(C2CCN(S(=O)(=O)c3ccc(S(C)(=O)=O)cc3)CC2)oc1-c1ccccc1 | nt | nt | nt | i | nt | nt | nt | nt
NC(=O)CSc1ncc(-c2ccc([N+](=O)[O-])cc2)[nH]1 | i | i | i | i | i | i | nt | nt
CC(=O)Oc1ccc([N+](=O)[O-])cc1N1C(=O)c2ccccc2C1=O | 100 | i | i | i | i | i | nt | nt | GRK2 CP2=i;FAM quench SP=i
COC(=O)CCCn1cc(CN2CC(N3CCN(CCN(C)C)CC3)CS2(=O)=O)nn1 (stereo unspecified) | nt | nt | nt | i | nt | nt | nt | nt
CC(=O)Nc1cccc(-c2csc(C(C)(O)c3ccc(F)c(F)c3)n2)c1 (stereo unspecified) | nt | nt | nt | i | nt | nt | nt | nt
Cc1ccc([C@H]2C[C@H](n3cc(C4CC4)nn3)[C@@H](O)CN2C(=O)C2CCCCC2)cc1 | nt | i | nt | i | nt | nt | nt | nt
O=C1C(Cl)=C(Nc2ccccc2)C(=O)c2ccccc21 | i | i | i | i | i | i | nt | nt
CC(=O)C[C@H]1c2cc(C(F)(F)F)ccc2S(=O)(=O)N1C1CCCC1 | 46 | i | nt | i | i | i | i | i
N=c1oc2cc(O)ccc2cc1C(=O)Nc1nc2ccccc2s1 | i | i | i | i | i | i | i | i
CCCOP(=O)(c1ccc(N(C)C)cc1)C(O)c1ccc(Cl)cc1 (stereo unspecified) | i | i | nt | i | i | i | nt | nt

High-throughput results (PubChem BioAssay)
